From PubChem BioAssay come the findings set out here.

Test [1] is described as follows: antimalarial activity against Dd2 strain (AID 2302;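 active = growth inhibition above 50% at the single 2 µM test dose, taken to imply half-maximal potency below 2 µM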;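 also: 0% = DMSO untreated growth and 100% = chloroquine plus artemisinin killed control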). As to conditions: P. falciparum Dd2 in RBCs, LDH growth readout, 72 h; at 2 µM; active compounds read high.
Test [2] is described as follows: human hepatoma cell viability loss – ATP luminescence, cytotoxicity control for P. falciparum antimalarial project, primary screen (AID 2303;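 active = inhibition above 50%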;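 also: 0% = DMSO wells and 100% = digitonin-killed cells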). To be noted: HepG2 viability, 24-48 h, at 10 µM, active compounds read high.
Test [3] concerns the target L-lactate dehydrogenase (Plasmodium falciparum (isolate CDC / Honduras)) (UniProt Q27743). The experiment in a line: PfLDH activity inhibition – cell lysate, 3D7 strain, counter-screen for P. falciparum growth inhibition project (AID 2304).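 Also: 0% = vehicle and 100% = reference inhibitor.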 To be noted: P. falciparum 3D7 crude extract, LDH APAD/NBT absorbance; at 2 µM; active compounds read high. (A counterscreen serves to expose hits that act by an unwanted route or on another target.)

Test [4] in a line: inhibition of 3D7 malaria parasite growth – strain 3D7 (AID 2306).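 Also: 0% = DMSO wells and 100% = chloroquine plus artemisinin control wells.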 As to conditions: P. falciparum 3D7 erythrocytic growth, LDH absorbance, 72 h; at 2 µM; active compounds read high.
Test [5] addresses Calcium-dependent protein kinase 1 (Plasmodium falciparum (isolate 3D7)) (UniProt P62344). The experiment in a line: PfCDPK1 kinase inhibitors, biochemical, TCAMS library (AID 1159585; cut-off not given, nearly all actives have IC50 up to about 0.98 µM;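 also: inhibitors leave more ATP so luminescence rises with inhibition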). To be noted: recombinant PfCDPK1, Kinase-Glo ATP depletion luminescence. On the technique in general: Kinase-Glo measures the ATP left after a reaction by luminescence.
Test [6] addresses Plasmodium falciparum protein kinase 6 (PK6, PF3D7_1337100) (UniProt Q8IDW1). The experiment in a line: PfPK6 kinase inhibitors, biochemical, TCAMS library (AID 1159586). As to conditions: recombinant PfPK6, Kinase-Glo ATP depletion luminescence.
In test [7] the target is Protein kinase 7 (PK7), Plasmodium falciparum 3D7 (PF3D7_0213400) (UniProt Q7YTF7). Kind of test: inhibition of Plasmodium PK7 catalytic activity – biochemical, TCAMS antimalarial set, Kinase-Glo luminescence (AID 1159587). As to conditions: recombinant PfPK7, Kinase-Glo ATP depletion luminescence.
Protein kinase 7 (PK7), Plasmodium falciparum 3D7 (PF3D7_0213400), sequence (Q7YTF7 1-343): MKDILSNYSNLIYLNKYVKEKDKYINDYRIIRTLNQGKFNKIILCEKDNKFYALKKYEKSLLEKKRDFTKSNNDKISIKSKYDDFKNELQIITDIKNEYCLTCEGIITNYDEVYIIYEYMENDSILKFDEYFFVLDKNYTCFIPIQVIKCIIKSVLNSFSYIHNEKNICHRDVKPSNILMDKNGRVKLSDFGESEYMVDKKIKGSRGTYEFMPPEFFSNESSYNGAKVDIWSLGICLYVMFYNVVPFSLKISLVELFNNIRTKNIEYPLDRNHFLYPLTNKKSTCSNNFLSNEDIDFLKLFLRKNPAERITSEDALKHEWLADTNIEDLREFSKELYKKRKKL
For test [8], the target named is Calcium-dependent protein kinase 4 (Plasmodium falciparum (isolate 3D7)) (UniProt Q8IBS5). The experiment in a line: PfCDPK4 kinase inhibitors, biochemical, TCAMS library (AID 1159588; cut-off not given, nearly all actives have IC50 up to about 0.91 µM). As to conditions: recombinant PfCDPK4, Kinase-Glo ATP depletion luminescence.
Calcium-dependent protein kinase 4 (Plasmodium falciparum (isolate 3D7)), sequence (Q8IBS5 whole entry, looked up): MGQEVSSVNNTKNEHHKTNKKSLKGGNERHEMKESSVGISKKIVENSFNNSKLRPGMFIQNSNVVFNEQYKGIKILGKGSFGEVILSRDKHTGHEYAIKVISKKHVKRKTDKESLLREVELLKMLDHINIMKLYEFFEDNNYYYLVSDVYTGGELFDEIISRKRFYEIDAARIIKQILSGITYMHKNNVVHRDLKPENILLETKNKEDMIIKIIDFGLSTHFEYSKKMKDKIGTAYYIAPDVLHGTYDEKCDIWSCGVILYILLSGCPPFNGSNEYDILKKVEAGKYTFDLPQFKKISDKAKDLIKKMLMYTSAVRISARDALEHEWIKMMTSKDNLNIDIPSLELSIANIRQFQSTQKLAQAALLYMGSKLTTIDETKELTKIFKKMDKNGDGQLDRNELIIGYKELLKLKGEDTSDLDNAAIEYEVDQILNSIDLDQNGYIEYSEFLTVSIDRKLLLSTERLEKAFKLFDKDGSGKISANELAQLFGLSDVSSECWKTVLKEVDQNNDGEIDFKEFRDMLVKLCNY

Each structure is given as a SMILES string. Unmarked numbers belong to inactive results. For some assays here: Results with a measured potency or affinity are listed apart. Calls of active or inactive are those of the source. Unless noted, no rule for the calls is given here.

L-lactate dehydrogenase (Plasmodium falciparum (isolate CDC / Honduras)), sequence (Q27743 whole entry, looked up): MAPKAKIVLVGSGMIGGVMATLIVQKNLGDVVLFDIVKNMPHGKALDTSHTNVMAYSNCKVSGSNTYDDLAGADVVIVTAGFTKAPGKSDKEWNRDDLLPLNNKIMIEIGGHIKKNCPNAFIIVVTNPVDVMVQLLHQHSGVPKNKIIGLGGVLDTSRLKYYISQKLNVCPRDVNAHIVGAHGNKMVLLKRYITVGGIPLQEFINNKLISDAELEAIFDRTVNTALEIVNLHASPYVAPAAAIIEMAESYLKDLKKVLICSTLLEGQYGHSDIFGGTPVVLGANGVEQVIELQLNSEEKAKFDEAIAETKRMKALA
Plasmodium falciparum protein kinase 6 (PK6, PF3D7_1337100), sequence (Q8IDW1 1-305): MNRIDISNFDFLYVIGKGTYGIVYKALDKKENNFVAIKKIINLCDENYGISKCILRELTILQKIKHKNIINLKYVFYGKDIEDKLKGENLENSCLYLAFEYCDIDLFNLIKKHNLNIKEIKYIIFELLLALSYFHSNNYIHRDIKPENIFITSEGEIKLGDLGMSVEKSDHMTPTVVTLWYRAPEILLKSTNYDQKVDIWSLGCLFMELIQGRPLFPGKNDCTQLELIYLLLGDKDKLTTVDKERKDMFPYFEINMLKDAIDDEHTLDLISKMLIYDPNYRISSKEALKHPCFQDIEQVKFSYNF
Calcium-dependent protein kinase 1 (Plasmodium falciparum (isolate 3D7)), sequence (P62344 whole entry, looked up): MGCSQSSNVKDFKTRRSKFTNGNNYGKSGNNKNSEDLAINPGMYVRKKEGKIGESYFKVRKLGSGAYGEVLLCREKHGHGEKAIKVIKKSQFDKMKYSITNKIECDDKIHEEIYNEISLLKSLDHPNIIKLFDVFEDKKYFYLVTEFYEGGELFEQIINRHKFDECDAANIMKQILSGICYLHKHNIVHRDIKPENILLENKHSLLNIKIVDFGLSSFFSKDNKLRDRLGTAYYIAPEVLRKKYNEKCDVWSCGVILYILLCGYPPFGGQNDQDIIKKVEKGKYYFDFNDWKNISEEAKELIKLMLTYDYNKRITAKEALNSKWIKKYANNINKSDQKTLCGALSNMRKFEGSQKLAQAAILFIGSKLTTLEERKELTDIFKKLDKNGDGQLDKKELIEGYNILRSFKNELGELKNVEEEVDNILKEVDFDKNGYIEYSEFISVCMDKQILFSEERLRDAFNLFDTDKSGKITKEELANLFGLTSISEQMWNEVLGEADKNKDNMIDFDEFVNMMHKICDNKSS

By inhibition is commonly meant the change of the read-out against control, counted positive when it falls. Take `Cc1nc(N)nc(N)c1-c1ccc(Br)cc1`: the growth inhibition was 1% in test [1] and 98% (active) in test [4]. The inhibition in test [2] is 46%; in test [3], 3%. For the same molecule, the result in test [5], in test [6], in test [7] and in test [8] was inactive.
Turning to `Cc1cc(NC(=O)c2cccs2)ccc1OC1CCN(Cc2ccc(F)cc2)CC1`, the growth inhibition in test [1] is 92% (active); in test [4], 94% (active). For the same molecule, the figures for the inhibition in test [2] and in test [3] were 7% and -1%, respectively. Further, the result in test [5], in test [6], in test [7] and in test [8] was inactive.
With `Cc1cc(Nc2ccccc2)nc(Nc2ccccc2)n1`, the growth inhibition was 74% (active) in test [1] and 96% (active) in test [4]. Also, the results for the inhibition in test [2] and in test [3] were 0% and -1%, respectively. Moreover, the result in test [5], in test [6], in test [7] and in test [8] was inactive.
Turning to `FC(F)(F)c1ccc2nc(-c3cccc(-c4ccc(CNCC5CCCO5)cc4)c3)[nH]c2c1` (configuration not stated), the growth inhibition in test [1] and in test [4] was 99% (active) each time. Further, the inhibition in test [2] is 29%; in test [3] it was -7%. The outcome in test [5], in test [6], in test [7] and in test [8] was inactive.
